Sampled rows, rich in hits. Any-hit rate of the full collection: about 4.1%.
DAX1 inh-1: NR0B1 (DAX1) inhibition. P51843. hit rate 0.99% among 340,000. inhibition, % at 6.75 µM. AID 504766. HEK293 Gal4-DAX1 luciferase reporter, luminescence;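 active means inhibition above the mean over all tested compounds plus 3 SD, cut at about 4.2% in these data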;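 further: 0% = DAX1-transfected cells with DMSO and 100% = empty-vector control cells with DMSO; inhibition shows as a rise in luminescence from relieved DAX1 repression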
Target sequence (P51843 207-470 limits assumed): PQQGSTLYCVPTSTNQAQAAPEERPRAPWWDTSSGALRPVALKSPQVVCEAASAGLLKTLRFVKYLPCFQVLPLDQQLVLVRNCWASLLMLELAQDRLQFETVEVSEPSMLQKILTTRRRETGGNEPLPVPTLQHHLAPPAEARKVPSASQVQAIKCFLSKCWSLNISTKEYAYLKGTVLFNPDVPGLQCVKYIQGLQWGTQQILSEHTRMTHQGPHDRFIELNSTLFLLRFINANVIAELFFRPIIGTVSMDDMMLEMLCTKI
DAX1 inh-2: blocks DAX1 repression of SF-1 activated StAR promoter; hit rate 1.1% among 370,000; HEK293T StAR-luciferase reporter, SF-1/DAX-1 repression relief; inhibition, % at 6.8 µM;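 active means inhibition above the mean over all tested compounds plus 3 SD, cut at about 3.6% in these data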;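 further: 0% = DAX-1 cells with DMSO and 100% = cells lacking DAX-1 with DMSO; higher inhibition means more luminescence from relief of DAX-1 repression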
ssDAF12 agonist: activates DAF-12 receptor from parasite S. stercoralis; HEK293 ssDAF-12/GRIP1 lit1-tk-luc reporter, luminescence; % of 3 µM dafachronic acid response; activation, % at 6.8 µM; hit rate 1% among 370,000;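 active means activation above the mean over all tested compounds plus 3 SD, cut at about 0.9% in these data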;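 further: 0% = DMSO-only wells and 100% = 3 µM delta7-dafachronic acid wells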
hcDAF-12 act: H. contortus DAF-12 activation, primary screen | HEK293 hcDAF-12 lit1-tk-luc reporter, luminescence; 0% DMSO, 100% Δ7-dafachronic acid | activation, % at 6.8 µM | hit rate 1.4% among 370,000 | AID 652067;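 active means activation above the mean of all tested compounds plus 3 SD, cut at about 5.5% in these data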;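 further: 100% = response to 3 µM Δ7-dafachronic acid high control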
hgDAF-12 ag: activates the H. glycines DAF-12 receptor ligand-binding domain | HEK293 GAL4-hgDAF12 UAS-luciferase reporter, agonist luminescence; normalized to butyrate control | activation, % at 6.8 µM | hit rate 1.8% among 370,000 | AID 687014;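 active means activation above a cutoff set at the mean of all screened compounds plus 3 SD, cut at about 10% in these data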;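 further: 0% = DMSO wells and 100% = sodium butyrate wells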
Active calls of the source: *.

Results for COc1ccc(CCNC2CC(=O)N(CCc3ccccc3)C2=O)cc1 (centres undefined) ?
DAX1 inh-1: 4.5*; DAX1 inh-2: -0.1; ssDAF12 agonist: -1.6; hcDAF-12 act: -0.8; hgDAF-12 ag: -1.6

Results for C(=C\c1cc(/C=C/c2ccccc2)ncn1)/c1ccccc1 ?
DAX1 inh-1: 5.0*; DAX1 inh-2: 1.3; ssDAF12 agonist: -0.3; hcDAF-12 act: 3.0; hgDAF-12 ag: 4.1

How did C/C(=N\NC(=O)c1cccc(O)c1)c1cccc(NC(=O)c2ccc(F)cc2)c1 do in these assays?
DAX1 inh-1: 2.5; DAX1 inh-2: 4.3*; ssDAF12 agonist: 0.6; hcDAF-12 act: 0.0; hgDAF-12 ag: 6.0

How did COC(=O)C1=C(C)N(c2ccc(OC)cc2)C(C)=C(C(=O)OC)C1c1ccccc1 do in these assays?
DAX1 inh-1: 4.9*; DAX1 inh-2: -0.2; ssDAF12 agonist: -0.2; hcDAF-12 act: 1.1; hgDAF-12 ag: 0.5

How did O=C(NCc1c(F)cccc1F)C1C2C=CC3(CN(Cc4ccccc4)C(=O)C13)O2 (centres undefined) do in these assays?
DAX1 inh-2: 0.5; ssDAF12 agonist: -1.6; hcDAF-12 act: 2.0; hgDAF-12 ag: -0.5

What do the screens show for `Cc1ccc2c(c1)c1nc3ccccc3nc1n2C`?
DAX1 inh-1: 4.5*; DAX1 inh-2: 0.3; ssDAF12 agonist: 1.9*; hcDAF-12 act: 5.9*; hgDAF-12 ag: 5.0

What do the screens show for `N#C/C(=C\c1cccs1)C(=O)Nc1ccccn1`?
DAX1 inh-1: 6.9*; DAX1 inh-2: 2.6; ssDAF12 agonist: 0.5; hcDAF-12 act: 2.8; hgDAF-12 ag: 6.8

Results for Cc1sc2nc(CN3CCOCC3)nc(NS(=O)(=O)c3ccc4c(c3)OCCO4)c2c1C ?
DAX1 inh-1: -0.7; DAX1 inh-2: 0.5; ssDAF12 agonist: -0.5; hcDAF-12 act: 0.9; hgDAF-12 ag: -0.1

How did CC1(C)CC(NC(=O)c2ccc(Cl)c(Cl)c2)CC(C)(C)N1 do in these assays?
DAX1 inh-1: 4.6*; DAX1 inh-2: 0.6; ssDAF12 agonist: -0.8; hcDAF-12 act: 1.0; hgDAF-12 ag: 1.0

Results for CC(C)C[C@H]1COc2cc(Br)ccc2S(=O)(=O)N1Cc1cn(CCC2OCCO2)nn1 ?
DAX1 inh-2: -0.9; ssDAF12 agonist: -1.2; hcDAF-12 act: 0.5; hgDAF-12 ag: 1.0

How did O=c1n(-c2ccc(Br)cc2)cnn1-c1ncccc1[N+](=O)[O-] do in these assays?
DAX1 inh-1: 4.3*; DAX1 inh-2: 2.7; ssDAF12 agonist: -0.8; hcDAF-12 act: 2.8; hgDAF-12 ag: 7.8

Results for CC1CCC2(CC1)CCC2NCc1ccc(Cl)cc1 (centres undefined) ?
ssDAF12 agonist: -1.8; hcDAF-12 act: 0.8; hgDAF-12 ag: -1.6

What do the screens show for `Cc1ccc(Nc2ccccc2)cc1`?
DAX1 inh-1: -0.4; DAX1 inh-2: 0.8; ssDAF12 agonist: -0.8; hcDAF-12 act: -0.3; hgDAF-12 ag: 0.7

Results for Cc1ccc(NC(=O)CCS(=O)(=O)c2ccccc2)cc1C ?
DAX1 inh-2: 1.1; ssDAF12 agonist: -0.5; hcDAF-12 act: 2.3; hgDAF-12 ag: 10.4

How did COc1cc(OC)c(C(=O)Nc2ccc3ccccc3c2)cc1OC do in these assays?
DAX1 inh-1: 5.2*

How did CC(Oc1ccccc1Cl)C(=O)N(Cc1ccco1)C1CCS(=O)(=O)C1 (centres undefined) do in these assays?
DAX1 inh-1: -1.7; DAX1 inh-2: 0.7; ssDAF12 agonist: 1.6*; hcDAF-12 act: -0.6; hgDAF-12 ag: -2.3

What do the screens show for `Cc1cc(C)n(-c2nc3ccccc3s2)n1`?
DAX1 inh-1: -0.5; DAX1 inh-2: 0.0; ssDAF12 agonist: -0.7; hcDAF-12 act: -0.7; hgDAF-12 ag: 6.0

Results for Cn1cccc1C(=O)NC1CCCCCC1 ?
DAX1 inh-1: 0.2; DAX1 inh-2: 4.4*; ssDAF12 agonist: -0.1; hcDAF-12 act: 4.5; hgDAF-12 ag: 8.5

How did COc1ccccc1NC(=O)c1ccc(Br)o1 do in these assays?
DAX1 inh-1: 1.0; DAX1 inh-2: 0.4; ssDAF12 agonist: -0.6; hcDAF-12 act: 2.1; hgDAF-12 ag: 3.9

What do the screens show for `COC(=O)[C@]12C[C@H](CC(=O)NCc3cccs3)C(=O)N(Cc3ccc(Cl)cc3Cl)C1=C[C@H](C1CCCC1)O[C@@H]2C`?
DAX1 inh-2: -0.5; ssDAF12 agonist: -1.3; hcDAF-12 act: -0.1; hgDAF-12 ag: -1.0

What do the screens show for `Cc1nc2ccc(NC(=O)Cc3cccc(F)c3)cc2s1`?
DAX1 inh-1: 0.0; DAX1 inh-2: 1.3; ssDAF12 agonist: -1.3; hcDAF-12 act: 0.4; hgDAF-12 ag: 0.3

How did CNC(=S)N/N=C/c1c(C)nn(-c2ccccc2)c1Cl do in these assays?
DAX1 inh-1: -0.8; DAX1 inh-2: 0.0; ssDAF12 agonist: -0.9; hcDAF-12 act: -0.2; hgDAF-12 ag: 6.3

What do the screens show for `Fc1ccc(N2C(=S)SC(=Nc3ccccc3)C2=Nc2ccccc2)cc1`?
DAX1 inh-1: 2.1; DAX1 inh-2: 0.9; ssDAF12 agonist: -0.9; hcDAF-12 act: 3.7; hgDAF-12 ag: 7.1

How did CCCCNC(=S)N(CCCO)Cc1cc2cc3c(cc2[nH]c1=O)OCCO3 do in these assays?
DAX1 inh-1: 1.2; DAX1 inh-2: 0.0; ssDAF12 agonist: -0.7; hcDAF-12 act: -0.1; hgDAF-12 ag: 0.0

What do the screens show for `C=CCn1c(COc2ccccc2)nnc1SCC(=O)Nc1ccc(Oc2ccccc2)cc1`?
DAX1 inh-2: 0.2; ssDAF12 agonist: -1.3; hcDAF-12 act: -3.0; hgDAF-12 ag: 3.0

Results for CC1CCN(C(=O)CSCC(=O)Nc2nc(-c3cccs3)cs2)CC1 ?
DAX1 inh-1: 0.2; DAX1 inh-2: 2.0; ssDAF12 agonist: -1.0; hcDAF-12 act: 4.3; hgDAF-12 ag: 5.0

Results for O=C(O)CCCCC1SCC2NC(=O)NC21 (centres undefined) ?
DAX1 inh-1: 5.8*; DAX1 inh-2: 0.8; ssDAF12 agonist: -1.8; hcDAF-12 act: 0.4; hgDAF-12 ag: -1.2

Results for Nc1nc2cc3c(cc2cc1C(=O)NCCc1c[nH]c2ccccc12)OCO3 ?
DAX1 inh-2: -5.7; ssDAF12 agonist: -1.5; hcDAF-12 act: -2.3; hgDAF-12 ag: -1.2

How did COc1ccccc1C1CC(=O)Oc2cc(C)c(Cl)cc21 (centres undefined) do in these assays?
DAX1 inh-1: 0.0; DAX1 inh-2: -0.8; ssDAF12 agonist: -0.2; hcDAF-12 act: -0.8; hgDAF-12 ag: 1.5

Results for Cc1cccc(Nc2nnc(SC/C(O)=C(\C#N)c3nc4ccccc4[nH]3)s2)c1C ?
DAX1 inh-1: 0.8; DAX1 inh-2: 0.4; ssDAF12 agonist: 1.0*; hcDAF-12 act: 4.8; hgDAF-12 ag: 2.3

How did CCN(CC(=O)Nc1ccccc1SC)Cc1nc2ccccc2c(=O)[nH]1 do in these assays?
DAX1 inh-1: 5.0*; DAX1 inh-2: 0.1; ssDAF12 agonist: -0.9; hcDAF-12 act: -2.1; hgDAF-12 ag: 1.3

What do the screens show for `CCC(=O)Nc1cccc(-c2nc3ccc(C)cc3o2)c1`?
DAX1 inh-1: 3.2; DAX1 inh-2: 0.5; ssDAF12 agonist: -0.4; hcDAF-12 act: 1.6; hgDAF-12 ag: 5.2

Screening data as filed in PubChem.
